Compounds with a hit are over-represented: about 10% of the library has one in this group of screens.
SW480 rerep – inducers of DNA re-replication in SW480 colon cancer cells; Potency, µM (titrated, usually from 46.1 µM), without a hit: at the top dose re-replication activation, actives largely listed as activators; 340,000 tested, 1.8% active; SW480 DNA re-replication, Hoechst DNA content imaging, 48 h; AID 624297; note: % of control where 0% means no effect; nearly all actives have a fitted effect of over 55% in size
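Image-based DNA-content assay: after two days of treatment, nuclei were labelled with the DNA dye Hoechst and imaged, and hits were compounds raising the count of nuclei showing high fluorescence intensity.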
MCF10A rereplic – inducers of DNA re-replication in MCF 10A breast cells; MCF 10A DNA re-replication, Hoechst nuclear intensity, 48 h; Potency, µM (highest dose often 46.1 µM), for the others: at the highest dose activity, positive = re-replication, usual class: activators; 350,000 tested, 2.9% active; note: % of control where 0% means no effect; nearly all actives have a fitted effect of over 50% in size
Gal4-VP16 FLuc – Gal4-VP16 reporter inhibition counter-screen; 310,000 tested, 3.5% active; Drosophila S2 Gal4-VP16 UAS-luciferase, luminescence, 20 h; Potency, µM (top dose mostly 53.6 µM), for the others: top-dose activity, negative = inhibition, actives largely listed as inhibitors; AID 2546;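 note: Gal4-VP16 expression switched on by copper sulfate through the metallothionein promoter; % is set by controls: 0 for no effect and ±100 for the full control effect; nearly all actives have a fitted effect of over 50% in size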
ELG1 DNA repair – inhibitors of ELG1-dependent DNA repair in HEK293T cells; HEK293T ELG1-luciferase reporter, luminescence, 16 h; DNA damage induced by 5-fluorouridine; Potency, µM (top dose mostly 46.1 µM), for inactives: at the highest dose activity change, negative = inhibition, hits mostly inhibitors; 330,000 tested, 2.3% active; AID 504467; note: % is set by controls: 0 for no effect and ±100 for the full control effect; nearly all actives have a fitted effect of over 55% in size
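In this reporter screen, reduction of luminescence relative to DMSO vehicle indicated activity. Compounds and 5-fluorouridine were added together to 2,000 cells per well, incubated for 16 hr at 37 °C, then developed with ONE-Glo.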
RORgamma inh – ROR gamma (mouse) transcription inhibition; P51450; Drosophila S2 Gal4-RORgamma UAS-luciferase reporter, 20 h; Potency, µM (highest dose often 53.6 µM), for inactives: at the highest dose activity change, negative = inhibition, hits mostly inhibitors; 310,000 tested, 5.4% active; AID 2551; note: % is set by controls: 0 for no effect and ±100 for the full control effect; nearly all actives have a fitted effect of over 60% in size
Target sequence (P51450 whole entry, looked up, the tested form may be a part): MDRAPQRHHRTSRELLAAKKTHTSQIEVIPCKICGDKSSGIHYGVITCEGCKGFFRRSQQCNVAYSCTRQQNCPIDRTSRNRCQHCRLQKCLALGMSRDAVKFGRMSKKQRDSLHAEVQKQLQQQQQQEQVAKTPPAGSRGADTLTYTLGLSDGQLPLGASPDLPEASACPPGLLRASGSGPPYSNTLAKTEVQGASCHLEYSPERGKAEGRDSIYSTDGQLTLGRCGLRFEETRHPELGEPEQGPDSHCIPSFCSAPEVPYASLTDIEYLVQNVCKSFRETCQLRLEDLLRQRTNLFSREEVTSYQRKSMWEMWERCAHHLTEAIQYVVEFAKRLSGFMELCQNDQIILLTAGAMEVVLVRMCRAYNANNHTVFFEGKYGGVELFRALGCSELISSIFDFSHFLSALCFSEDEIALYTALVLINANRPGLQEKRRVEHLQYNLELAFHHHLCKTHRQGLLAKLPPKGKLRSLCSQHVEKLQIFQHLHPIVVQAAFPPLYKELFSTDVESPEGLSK
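A Gal4/UAS one-hybrid system in insect cells: metallothionein-promoter Gal4–ROR gamma fusion plus Photinus luciferase reporter. Copper sulfate 700 uM final, 20 hr ambient incubation, luminescent detection after 10 min with reagent.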
* marks the source's active call; other numbers are inactive results; u = inconclusive; x = no result shown; [ ] = another dose, or the depositor's remark. Calls come from the whole dose curve; as a rule, active = well fitted curve in the direction sought with a large enough effect; inconclusive = small, poorly fitted or top-dose-only effect, or another doubt; inactive = no such curve, though single readings can be large; an effect the other way counts as inactive or inconclusive. Potency is the fitted concentration of half-maximal effect.

SMILES	SW480 rerep	MCF10A rereplic	Gal4-VP16 FLuc	ELG1 DNA repair	RORgamma inh
O=C(N/N=C/C1CC2CCC1C2)c1c[nH]c2ccccc12 (stereo unspecified)	-12%	12%	6%	-12%	-30%
O=C(Nc1ccccc1)N1CCC(c2nc(-c3ccc(S(=O)(=O)N4CCOCC4)cc3)no2)CC1	5.8µM*	1.8µM*	-2%	u	-5%[10 µM]
O=C(O)COc1ccccc1C(Nc1cccnc1)c1cc(Cl)c2cccnc2c1O (stereo unspecified)	15%	9.2µM*	-8%	1%	12%
Cc1ncc(CN=Cc2ccc(Cl)cc2)c(N)n1	-3%	0%	1%	2%	10%
O=C(NNc1c([N+](=O)[O-])cc(C(F)(F)F)cc1[N+](=O)[O-])c1ccco1	-10%	-2%	u	18µM*	u
COc1ccc(OC)c(-c2csc(NC(=O)Cc3ccccc3OC)n2)c1	22%	11%	2%	-9%	29%
CCOc1ccc(C(=O)c2cc([N+](=O)[O-])ccc2N2CCOCC2)cc1	0.058µM*	u	-7%	-3%	7%
CC(=O)Nc1c(C(=O)c2ccc(F)cc2)oc2ccccc12	0%	13%	-6%	8%	6%
CCCCCC1C(=O)CCC1CC(=O)O (stereo unspecified)	x	x	13%	x	-23%
COc1ccc(OC)c2[nH]c(=O)c(CCNC(=O)c3cc4ccccc4o3)cc12	8%	3%	-8%	18µM*	-14%
Cc1ccc(N(Cc2cc3cc(C)ccc3[nH]c2=O)S(=O)(=O)c2ccccc2)cc1	18µM*	u	-4%	u	16%
Nc1ncnc(N2CCOCC2)c1N	21µM*	1%	-7%	7%	8%
COC(=O)c1cn(NC(=O)Cc2ccccc2Br)c(=O)c2ccccc12	0%	-2%	2%	3%	26%
COc1ccc(C(CC(=O)NCc2ccccc2)C(C)C)cc1 (stereo unspecified)	-3%	-14%	3%	-5%	22%
COc1ccccc1-c1cc(C(F)(F)F)nc(S(=O)(=O)CCCC(=O)NCc2ccc(F)cc2)n1	u	4.1µM*	u	u	8.9µM*
C[C@H](O)Cc1cc2ccccc2c(=O)o1	1%	2.9µM*	x	0%	x
O=S(=O)(c1ccc(NC(=S)Nc2ccccc2)cc1)N1CCOCC1	-2%	-10%	-7%	-1%	u
CCOC(=O)c1sc2nc3c(SCCC(=O)O)cc(C(=O)c4cc(OC)ccc4O)cn3c(=O)c2c1C	2.6µM*	u	-7%	-7%	u
S=C(NCc1ccc2[nH]c3c(c2c1)CCCC3)Nc1ccccc1	u	21µM*	10µM*	-13%	1.8µM*
CN1C(=O)N(C)C2(C)CC1(C)N(C)C(=O)N2C	5%	3%	2%	-2%	2%
O=C(N/N=C1\CC2CC=CC12)c1ccccc1Cl (stereo unspecified)	-4%	-2%	11%	-1%	-99%
CCC(C)(C)NC(=O)C(c1cccc(OC)c1OC)N(C(=O)CCC(=O)Nc1cc(C)on1)c1ccc2c(c1)OCCO2 (stereo unspecified)	-3%	u	0%	7%	-2%
CS(=O)(=O)c1ccc(C(=O)N2CC(=O)Nc3ccccc32)cc1	-1%	-3%	0%	0%	0%
COc1ccc(NS(=O)(=O)c2cc(NC(=O)c3ccc(C)o3)ccc2N2CCCCC2)cc1	2%	6%	4.5µM*	2%	6.3µM*
CN(C)CCN(C(=O)C1=COCCO1)c1nc2ccc(F)cc2s1	-1%	-1%	x	x	x
SMILES	SW480 rerep	MCF10A rereplic	Gal4-VP16 FLuc	ELG1 DNA repair	RORgamma inh
Cc1cccc(COc2ccc(/C=N/NC(=O)c3nnn(-c4nonc4N)c3CN3CCCCC3)cc2)c1	-24%	16µM*	u	u	15%
c1ccc(-c2cc(-c3ccccc3)n3ncnc3n2)cc1	1%	3%	4%[10 µM]	-20%	-20%
NS(=O)(=O)c1ccc(CCNC(=O)C(=O)NCC2OCCN2S(=O)(=O)c2cc(F)ccc2F)cc1 (stereo unspecified)	2%	-2%	-1%	4%	22%
O=C(COc1ccc(Br)cc1)Nc1ccc(N2CCOCC2)cc1N1CCOCC1	27%	-1%	x	9%	x
Cc1cccc(N2C(=O)C3CCCN3C2=S)c1 (stereo unspecified)	u	-9%	-8%	-2%	3%
Cc1ccc(N2CC(C(=O)NC(C)CCc3ccccc3)CC2=O)cc1 (stereo unspecified)	-6%	-1%	7%	-12%	15%
N#CCC(=O)N1CCN(C=O)CC1	-6%	-3%	-1%	-1%	0%
O=C(Nc1ccc(F)cc1)N1CCC(c2nc3c(nnn3Cc3ccccc3Cl)c(=O)[nH]2)CC1	4%	1%	2%	u	-14%
O=C(CCN1C(=O)c2ccccc2C1=O)Nc1sc2c(c1C(=O)NCC1CCCO1)CCC2 (stereo unspecified)	-5%	1%	-3%	-11%	17%[10 µM]
N/C(=N\OC(=O)c1cc(Cl)ccc1Cl)c1ccccn1	11%	1%	14µM*	u	-87%
O=C(N/N=C/c1ccc(N2CCOCC2)s1)c1ccccc1Cl	5%	10%	u	-4%	7.9µM*
O=C1CC(SCc2nc3ccccc3[nH]2)C(=O)N1c1cccc(F)c1 (stereo unspecified)	-7%	5%	14µM*	12%	10µM*
CCNC(=S)N1CCC(C(O)(c2ccccc2)c2ccccc2)CC1	-1%	-4%	22%	-8%	-27%
Cc1nc(SCCC(=O)O)c2cc(-c3ccccc3)sc2n1	-3%	11%	0.5µM*	u	0.89µM*
COc1cc(O)c(C(CC(=O)N2CCCCC2)c2ccc3c(c2)OCO3)c(OC)c1 (stereo unspecified)	-3%	7%	-5%	13%	14µM*
CCOc1ccc(N=C(C)C2=C(O)c3ccccc3C2=O)cc1	-1%	6%	-19%	u	-19%
COc1ccc(OC)c(C2C3=C(COC3=O)Nc3cc4c(cc32)OCO4)c1 (stereo unspecified)	0.15µM*	0.26µM*	-6%	-14%	-30%
CC(=O)N1CCN(c2ccc(NCc3ccc(Br)o3)cc2)CC1	-1%	-3%	x	1%	x
COc1ccc2[nH]cc(CCNc3cc(-c4ccccc4OC)ncn3)c2c1	x	x	-8%	x	10%
CCCCNC(=O)C(=O)Nc1cc2c3c(c1)CCC(=O)N3CCC2	-2%	16%	-4%	u	-5%
Cc1ccc2c(c1)N(C(=O)NC1CCCCC1)C(C)(C)CC2C (stereo unspecified)	u	9.2µM*	3%	u	24%
CS(=O)(=O)c1nc(-c2ccco2)cc(C(F)(F)F)n1	x	x	2.8µM*	u	2.5µM*
CC(C)Cn1c(N)c(C(=O)COC(=O)c2cccc(F)c2)c(=O)n(C)c1=O	8%	-2%	-15%	u	16%

Source: PubChem BioAssay
